# Test results from PubChem BioAssay (NCI).
# This is part of a sample that, as a whole, favours compounds with a hit. Of some 83,000 tested, about 20% had one in any assay.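 Plates (96-well) were seeded with cells, treated with compound at one concentration, and incubated for 48 hours before percent growth was determined.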 Activity calls are given as the source filed them. Rule for the calls: active = growth percent below 10; inactive = the rest.
# Test system: HCT-15 colon
# Experiment: NCI-60 one-dose screen, 48 h (100 = growth as untreated, 0 = no growth, -100 = all killed)
# Settings: 10 µM unless noted
row,Structure (SMILES),growth
1,Brc1ccc(-c2n(Cc3ccc4ccccc4c3)c(-c3ccccc3)c(-c3ccccc3)[n+]2Cc2ccc3ccccc3c2)cc1,-85.4% (active)
2,O=C1CCCc2cc(OCC(=O)N3CCCCC3)ccc2N1,105% (inactive)
3,COc1cc2c3c(n(CCCN4CCC[C@@H]4CO)c(=O)c2cc1OC)-c1cc2c(cc1C3=O)OCO2,-90.9% (active)
4,CC(=O)c1c(N)c(C#N)cn1-c1ccc(Cl)cc1Cl,99.5% (inactive)
5,Cc1ccc(C2CC(c3ccc(S(=O)(=O)NCCNc4nc(Nc5ccc(F)cc5)nc(N(C)C)n4)cc3)=Nc3c(N)nc(N)nc3N2)cc1 (configuration not stated),29.1% (inactive)
6,Cc1ccc(C(=O)C(c2c[nH]c3ccccc23)c2c[nH]c3ccccc23)cc1,-15.3% (active)
7,COc1cc(-c2nc3ccc(C)cc3[nH]2)ccc1OCc1nnc(-c2ccc(Br)cc2)o1,19.2% (inactive)
8,Nc1nnc(-c2c[nH]c3ccc(Br)cc23)c(-c2c[nH]c3ncc(Br)cc23)n1,26.9% (inactive)
9,Cc1ccc(-c2nc(C#N)c(S(=O)(=O)N3CCN(S(=O)(=O)c4ccc(Cl)cc4)CC3)o2)cc1,103% (inactive)
10,CCOC(=O)C1=C(N)N(c2ccccc2)C2=C(C(=O)CC(C)(C)C2)C1c1ccccc1Cl (configuration not stated),49.1% (inactive)
11,Cc1ccc(C(=O)NN2C(=O)/C(=C/C=C/c3ccc([N+](=O)[O-])o3)SC2=S)cc1,-66.1% (active)
12,CCCS(=O)(=O)N1CCCC(C(=O)Nc2nc3ccc(NC(=O)c4ccc(F)c(OC)c4F)cc3s2)C1 (configuration not stated),37.1% (inactive)
13,O=C1CC(Sc2n[nH]c(-c3ccncc3)n2)C(=O)N1c1ccc(Br)cc1 (configuration not stated),102% (inactive)
14,COc1ccc(NC(=O)Nc2ccc(OCc3ccc(F)cc3)cc2)cc1,91.1% (inactive)
15,COc1ccc(/C=C/c2nc3ccccc3n3c(-c4ccc(Cl)cc4)nnc23)cc1,93.3% (inactive)
16,CC1(C)CC[C@]2(C(=O)O)CC[C@]3(C)C(=CCC4[C@@]5(C)C[C@@H](O)[C@@H]6OC(c7ccccc7Br)OC[C@@]6(C)C5CC[C@]43C)C2C1 (some centres not stated),8.96% (active)
17,CC(=O)OCC1OC(OC2C(COC(C)=O)OC(n3cc(COc4ccc5ccc(=O)oc5c4)nn3)C(OC(C)=O)C2OC(C)=O)C(OC(C)=O)C(OC(C)=O)C1OC(C)=O (configuration not stated),102% (inactive)
18,COc1ccc(Cc2nn(CC(=O)N/N=C/c3ccc(F)cc3)c(=O)c3c(C)noc23)cc1,67.2% (inactive)
19,O=C(c1ccccc1)C(c1c[nH]c2ccccc12)c1c[nH]c2ccccc12,13% (inactive)

row,Structure (SMILES),growth
1,N=C1N=C(SCc2nc3ccccc3[nH]2)NC(=O)/C1=C/c1ccc(Cl)cc1,103% (inactive)
2,Cn1cc(-c2cc3nc(-c4c[nH]c5ccc(Cl)cc45)cc(N)n3n2)c2ccccc21,-86.2% (active)
3,CC1(C)CC[C@]2(C(=O)O)CC[C@]3(C)C(=CCC4[C@@]5(C)C[C@@H](O)[C@@H]6OC(c7ccco7)OC[C@@]6(C)C5CC[C@]43C)C2C1 (some centres not stated),20.7% (inactive)
4,COc1ccc(C2CC(c3ccc(S(=O)(=O)NCCNc4nc(Nc5ccc(F)cc5)nc(N(C)C)n4)cc3)=Nc3c(N)nc(N)nc3N2)cc1 (configuration not stated),82.7% (inactive)
5,O=C(Nc1ccccc1)N1CCN(c2cc(-c3cn(-c4ccccc4)nc3-c3cccc(O)c3)ccn2)CC1,21.4% (inactive)
6,CNS(=O)(=O)c1ccc(Nc2ccc(C(F)(F)F)cc2)c(-c2cn(C)cn2)c1,34.5% (inactive)
7,CCS(=O)(=O)N1CCCC(C(=O)Nc2nc3ccc(NC(=O)c4ccc(F)c(OC)c4F)cc3s2)C1 (configuration not stated),51% (inactive)
8,COc1ccc(CCC2c3c(cc4c(c3OC)OCO4)CCN2C)cc1 (configuration not stated),-16.4% (active)
9,Nc1nc(-c2ccccc2)c(N=Nc2ccc([N+](=O)[O-])cc2Cl)s1,68.1% (inactive)
10,CN(C)c1nc(NCCNS(=O)(=O)c2ccc(C3=Nc4c(N)nc(N)nc4NC(c4ccccc4)C3)cc2)nc(Nc2ccc(F)cc2)n1 (configuration not stated),37.4% (inactive)
11,N/C(=N\c1nc2ccccc2s1)NC(=O)Nc1ccc(Cl)cc1Cl,-25.7% (active)
12,CCCCn1c(O)c(N=Nc2nc(-c3cc4ccccc4oc3=O)cs2)c2cc(Br)ccc21,102% (inactive)
13,Cc1cccc(-c2nc(Nc3cccc(S(N)(=O)=O)c3)c3ccccc3n2)c1,9.69% (active)
14,Cn1cc(-c2cc(N)n3nc(-c4cn(C)c5ccccc45)cc3n2)c2cc(Br)ccc21,-79.1% (active)
15,COc1cc2c(c(OC)c1OC)C(=O)CC(c1cccc(NC(=O)c3cc(NC(=O)[C@H](C)N)ccc3Cl)c1)O2 (some centres not stated),24.5% (inactive)
16,C#CCOc1cc(N(CC)CC)ccc1C(C(=O)NC(C)(C)C)N(C(=O)C1CCc2cc(F)ccc2O1)c1cc(C)cc(C)c1 (configuration not stated),31.9% (inactive)
17,Cc1ccc(C2=NN(c3nc(-c4cc5ccccc5oc4=O)cs3)C(c3ccc(C)cc3)C2)cc1 (configuration not stated),91.7% (inactive)
18,Cn1cc(-c2nc(N)nnc2-c2c[nH]c3ccc(F)cc23)c2cc(Br)cnc21,3.56% (active)
